Screens deposited in PubChem by National Center for Advancing Translational Sciences (NCATS).
Rows were chosen to be rich in hits. Some 6.9% of all compounds tested hit in one or more screens of this group.
IL-1B inflam inh = qHTS for Inhibitors of Inflammasome Signaling: IL-1-beta AlphaLISA Primary Screen; activity change, % at 57.5 µM; THP-1 LPS/ATP IL-1B secretion, AlphaLISA, 16 h; active compounds read low; 360,000 tested, 4.7% active; AID 743279, 2014; in the data active = activity change below about -50%; inconclusive = mostly about -30% to -49%
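THP-1 cells pretreated 1 hr with compounds (up to 57.5 uM final), then stimulated with LPS (250 ng/mL final) plus ATP (1.25 mM final); secreted IL-1B measured by AlphaLISA after 16 hr, decreased signal indicating inhibition.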
MCF10A rereplic = A quantitative high throughput screen for small molecules that induce DNA re-replication in MCF 10a normal breast cells; 350,000 tested, 2.9% active; AID 624296, 2012; Potency, µM (doses to about 46.1 µM), actives largely listed as activators; MCF 10A DNA re-replication, Hoechst nuclear intensity, 48 h; note: nearly all actives have a fitted effect of over 50% in size
Vif-A3F inh = qHTS for Inhibitors of Vif-A3F Interactions: qHTS. HeLa A3F-eYFP + Vif (tagged APOBEC3F with the HIV-1 protein that degrades it), YFP fluorescence increase. Potency, µM (top dose mostly 46.1 µM). 390,000 tested, 0.2% active. AID 602313, 2012; note: nearly all actives have a fitted effect of over 65% in size
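HeLa cells stably expressing Vif plus C-terminally eYFP-tagged A3F were seeded, incubated overnight at 37 deg C, dosed with compound, incubated overnight again at 37 deg C. Yellow fluorescence (Ex 488/Em 500-530) reported blocked Vif-mediated A3F-eYFP degradation.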
SW480 rereplic = A quantitative high throughput screen for small molecules that induce DNA re-replication in SW480 colon adenocarcinoma cells. Potency, µM (top dose mostly 46.1 µM), hits mostly activators. SW480 DNA re-replication, Hoechst DNA content imaging, 48 h. 340,000 tested, 1.8% active; note: nearly all actives have a fitted effect of over 55% in size
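Readout is total intensity of Hoechst-stained nuclei, excited at 405 nm and collected at 500-530 nm. Compound treatment lasted 48 hr at 37 C in 5% CO2 before staining.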
Vif-APOBEC3G blk = qHTS for Inhibitors of Vif-A3G Interactions: qHTS | DNA dC->dU-editing enzyme APOBEC-3G (Homo sapiens), Q9HC16 | 410,000 tested, 0.076% active | HeLa A3G-eYFP + Vif (tagged APOBEC3G with the HIV-1 protein that degrades it), YFP fluorescence, overnight | AID 602310, 2012 | Potency, µM (top dose mostly 46.1 µM), hits mostly inhibitors; note: nearly all actives have a fitted effect of over 60% in size
Target sequence (Q9HC16 whole entry, looked up): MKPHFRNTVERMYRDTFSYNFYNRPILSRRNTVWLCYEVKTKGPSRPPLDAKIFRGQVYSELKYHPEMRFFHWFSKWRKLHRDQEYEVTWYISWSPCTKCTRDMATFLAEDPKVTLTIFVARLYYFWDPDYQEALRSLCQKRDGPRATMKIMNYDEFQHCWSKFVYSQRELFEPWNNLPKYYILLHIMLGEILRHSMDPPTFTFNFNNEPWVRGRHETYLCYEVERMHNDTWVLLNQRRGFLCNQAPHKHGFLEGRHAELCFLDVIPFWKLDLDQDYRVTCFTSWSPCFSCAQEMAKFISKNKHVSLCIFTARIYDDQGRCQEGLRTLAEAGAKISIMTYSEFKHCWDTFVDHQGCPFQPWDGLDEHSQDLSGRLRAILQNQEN
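Read-out is eYFP fluorescence (Ex 488/Em 500-530) from Vif-expressing HeLa A3G-eYFP cells; more signal means A3G escaped Vif-mediated degradation. Cells plated overnight, compound pinned in, incubated overnight at 37 deg C.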
Giardia killer = Small Molecules that selectively kill Giardia lamblia: qHTS | Giardia lamblia trophozoite viability | 340,000 tested, 0.15% active | activity change, % at 7.66 µM, hits read low; in the data active = activity change below about -80%; inconclusive = between about -30% and that limit;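 note: parasites exposed to compound for two days anaerobically before the ATP read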
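Each well holds 100 Giardia trophozoites and compound. After two days (48 hrs) at 37 deg C in anaerobic conditions, ATP is quantified by luminescence.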
Each line names hits and unclear results; the compound was inactive in the other large screens; ! = repeats disagree. Unless noted, calls come from the whole dose curve; as a rule, active = well fitted curve in the direction sought with a large enough effect; inconclusive = small, poorly fitted or top-dose-only effect, or another doubt; inactive = no such curve, though single readings can be large; an effect the other way counts as inactive or inconclusive.

CCN(CC)c1ccc(N=Cc2c(O)n(CCC3=CCCCC3)c(=O)[nH]c2=O)cc1	MCF10A rereplic inconclusive, Vif-A3F inh 22µM, SW480 rereplic inconclusive
Oc1cc[c]([Hg][Cl])cc1	MCF10A rereplic 1.1µM, SW480 rereplic inconclusive (no result: IL-1B inflam inh, Vif-A3F inh, Vif-APOBEC3G blk, Giardia killer)
O=c1[nH]c(=S)n(CCC2=CCCCC2)c(O)c1/C=N/N1CCOCC1	MCF10A rereplic 18µM, SW480 rereplic inconclusive
COc1ccc2[nH]cc(CCN(C)C)c2c1	Giardia killer inconclusive
CN(C)CCOc1ccc(/C(=C(/CCCl)c2ccccc2)c2ccccc2)cc1	MCF10A rereplic 4.6µM
COc1ccccc1-c1nn2c(=O)cc(CN3CCN(C(=O)COc4ccccc4Cl)CC3)nc2s1	none (no result: IL-1B inflam inh, MCF10A rereplic, SW480 rereplic, Giardia killer)
O=C1CC(N2CCN(c3ccccc3)CC2)C(=O)N1CCc1ccccc1 (configuration not stated)	MCF10A rereplic inconclusive
CC(C)(C)OC(=O)c1c(N)n(Cc2ccco2)c2nc3ccccc3nc12	IL-1B inflam inh inconclusive, MCF10A rereplic inconclusive, Vif-A3F inh inconclusive, SW480 rereplic inconclusive
Nc1c(C(=O)NCCN2CCOCC2)c2nc3ccccc3nc2n1Cc1ccco1	MCF10A rereplic 6.5µM, SW480 rereplic 8.2µM
C[C@]12CC[C@H]3[C@@H](CC=C4C[C@@H](O)CC[C@@]43C)[C@@H]1CC[C@@H]2O	none (no result: IL-1B inflam inh, Vif-A3F inh, Vif-APOBEC3G blk, Giardia killer)
O=[N+]([O-])c1cccc2c([As](=O)(O)O)cccc12	Giardia killer -94
Oc1cccc[c]1[Hg][Cl]	SW480 rereplic inconclusive (no result: IL-1B inflam inh, Vif-A3F inh, Vif-APOBEC3G blk, Giardia killer)
CN1C[C@H](C(=O)N[C@]2(C)O[C@@]3(O)C4CCCN4C(=O)[C@H](Cc4ccccc4)N3C2=O)C[C@@H]2c3cccc4[nH]cc(c34)C[C@H]21 (some centres not stated)	none (no result: IL-1B inflam inh, Vif-A3F inh, Vif-APOBEC3G blk, Giardia killer)
CCC(C)OC(=O)c1c(N)n(Cc2cccs2)c2nc3ccccc3nc12 (configuration not stated)	IL-1B inflam inh inconclusive, MCF10A rereplic 12µM, SW480 rereplic inconclusive
COC(=O)[C@@]1(C)CC[C@]2(C)CC[C@@]3(C)C(=CC(=O)C4[C@@]5(C)CC[C@H](O)C(C)(C)[C@@H]5CC[C@]43C)[C@H]2C1 (some centres not stated)	none
c1ccc(N2CCN(c3ccccc3)CC2)cc1	none (no result: IL-1B inflam inh, MCF10A rereplic, Vif-A3F inh, SW480 rereplic, Giardia killer)
CC(C)c1ccc(N2C(=O)NC(=O)/C(=C/C=C/c3ccco3)C2=O)cc1	IL-1B inflam inh inconclusive, MCF10A rereplic 6.5µM, Vif-A3F inh inconclusive, SW480 rereplic inconclusive, Vif-APOBEC3G blk 8.9µM
C[C@H]1CCC/C=C/[C@@H]2C[C@H](O)C[C@H]2[C@@H](O)/C=C/C(=O)O1	IL-1B inflam inh -54, SW480 rereplic inconclusive
Nc1c(C(=O)NCCN2CCOCC2)c2nc3ccccc3nc2n1Cc1ccccc1	MCF10A rereplic 15µM, SW480 rereplic 23µM (no result: IL-1B inflam inh)
O=C1NC(=S)NC(=O)C1=Cc1c(Cl)cccc1Cl	IL-1B inflam inh -99, MCF10A rereplic inconclusive
CC(C)(C)n1cc(C(=O)c2ccccc2OCCCF)cn1	none
O=C1NC(=O)N(Cc2ccccc2)C(=O)/C1=C\c1ccco1	none
O=C(c1ccc2c3c(cccc13)CC2)C1CCCN(CC2CC2)C1 (configuration not stated)	IL-1B inflam inh -117
CCCCN1C(=O)/C(=C/C=C/c2ccco2)C(=O)NC1=S	Vif-A3F inh inconclusive
O=S(=O)(c1ccccc1)N1Cc2ccccc2-n2nncc2C1	none (no result: MCF10A rereplic, SW480 rereplic, Giardia killer)
Cc1cc(C)cc(N2C(=O)NC(=O)/C(=C\C=C\c3ccco3)C2=O)c1	IL-1B inflam inh -86, MCF10A rereplic 13µM, SW480 rereplic inconclusive, Vif-APOBEC3G blk inconclusive
COc1ccc(/C=C2\Oc3cc(OC(=O)N4CCOCC4)ccc3C2=O)c(OC)c1	Vif-A3F inh 25µM, SW480 rereplic inconclusive, Vif-APOBEC3G blk inconclusive
CCCCn1c(N)c(C(=O)NCCN2CCOCC2)c2nc3ccccc3nc21	IL-1B inflam inh -54, MCF10A rereplic 21µM, SW480 rereplic 18µM
Nc1c(C(=O)OCc2ccccc2)c2nc3ccccc3nc2n1Cc1cccs1	IL-1B inflam inh -90, MCF10A rereplic 6.5µM, SW480 rereplic 15µM
C[C@H]1CCCC=CC2C[C@H](O)C[C@@H]2[C@H](O)C=CC(=O)O1 (some centres not stated)	none (no result: IL-1B inflam inh, MCF10A rereplic, Vif-A3F inh, SW480 rereplic, Giardia killer)
O=C1NC(=O)C(=Cc2cccs2)C(=O)N1	MCF10A rereplic inconclusive, SW480 rereplic inconclusive
CCOC(=O)c1c(N)n(CCN2CCCCC2)c2nc3ccccc3nc12	IL-1B inflam inh -83, MCF10A rereplic inconclusive
Cc1cc(C)c(N)cc1C	MCF10A rereplic inconclusive, SW480 rereplic inconclusive
Cc1ccccc1N1C(=O)NC(=O)/C(=C\c2cc(Br)c(N3CCOCC3)o2)C1=O	IL-1B inflam inh -103, MCF10A rereplic 7.3µM, Vif-A3F inh inconclusive, SW480 rereplic inconclusive
CSc1ccccc1C(=O)C1CCCN(Cc2ccccn2)C1 (configuration not stated)	none
